Assay outcomes as filed in PubChem BioAssay.
FBA Mtb inh: inhibits M. tuberculosis FBA enzyme | P9WQA3 | purified M. tuberculosis FBA, fluorescence read-out | inhibition, % at 1 µM | 2.3% of 360,000 active | AID 588726;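 further: 0% = vehicle and 100% = reference inhibitor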
Rv3671c inh: inhibitors of M. tuberculosis serine protease Rv3671c | inhibition, % at 5.96 µM | 0.048% of 320,000 active | AID 2606; in the data active means inhibition above about 38%;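 further: extracellular domain of Rv3671c used as enzyme; 0% = enzyme with DMSO and 100% = no enzyme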
Target sequence (P9WHR9 whole entry, looked up, the tested form may be a part): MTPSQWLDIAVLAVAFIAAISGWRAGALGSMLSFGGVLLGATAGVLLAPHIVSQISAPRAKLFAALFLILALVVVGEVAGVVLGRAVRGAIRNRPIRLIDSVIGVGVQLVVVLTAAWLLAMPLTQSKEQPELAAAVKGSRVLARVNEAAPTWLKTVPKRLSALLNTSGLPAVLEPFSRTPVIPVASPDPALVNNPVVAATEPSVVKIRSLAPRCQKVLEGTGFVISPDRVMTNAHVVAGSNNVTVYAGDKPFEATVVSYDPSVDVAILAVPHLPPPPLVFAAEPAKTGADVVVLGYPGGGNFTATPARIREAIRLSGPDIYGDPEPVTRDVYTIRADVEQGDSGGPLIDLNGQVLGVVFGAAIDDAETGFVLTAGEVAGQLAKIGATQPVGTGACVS
GDH-TPI counter-1: counter-screen for M. tuberculosis FBA inhibitors: GDH-TPI coupled enzymes | AID 588335 | inhibition, % at 4.8 µM | 1.2% of 360,000 active | GDH-TPI coupled enzyme counterscreen, NADH absorbance; in the data active means inhibition above about 30%;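 further: 0% = DMSO wells and 100% = wells lacking the enzyme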
BioA inh: BioA (M. tuberculosis) enzyme inhibition; 0.096% of 360,000 active; purified M. tuberculosis BioA enzyme, plate reader; inhibition, % at 9.99 µM; in the data active means inhibition above about 40%
FadD28 binding: blocks FadD28 binding to the bisubstrate probe; inhibition, % at 12.5 µM; fluorescence polarization; 0.22% of 360,000 active; AID 588549; in the data active means inhibition above about 8.5%, passing the limit was not always enough
Mtb FBA confirm: Mtb FBA inhibition, confirmed; shares compounds with FBA Mtb inh; purified M. tuberculosis FBA, fluorescence read-out; inhibition, % at 1 µM; 78% of 5,600 active;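 further: 0% = vehicle wells and 100% = reference inhibitor wells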
GDH-TPI counter-2: inhibits GDH-TPI coupling enzymes, flagging Mtb FBA hits; shares compounds with FBA Mtb inh; GDH-TPI coupled enzyme counterscreen, fluorescence; inhibition, % at 1 µM; 81% of 5,600 active; in the data active means inhibition above about 10%
GDH-TPI DR: inhibits GDH-TPI coupling enzymes in dose response | GDH-TPI coupled enzyme assay, fluorescence, artifact counterscreen | AID 652145 | 79% of 170 active | IC50, µM | shares compounds with FBA Mtb inh; call rule not given here
An asterisk follows results filed as active; / = no result given; + = active, no number. The list is not random: actives were taken first. Their share in the collection is about 3%. Unless noted, no stated cut-off is given here; in the data, active means inhibition above about 27%; inactive means the rest.

SMILES | FBA Mtb inh | Rv3671c inh | GDH-TPI counter-1 | BioA inh | FadD28 binding | Mtb FBA confirm | GDH-TPI counter-2 | others
CC1=CC2=NCC(O)CN2C=C1 (stereo unspecified) | 28* | -2 | -4 | 0 | -2 | 12 | -5 | GDH-TPI DR=9.3*
Cc1cccn2c(=O)c3cc(C(=O)NC4CCCC4)c(=N)n(C4CCCCC4)c3nc12 | 67* | 2 | 6 | -1 | -5 | 14 | 3 | GDH-TPI DR=0.77*
Cc1csc2ncc(C(=O)NCc3ccco3)c(=O)n12 | 35* | 4 | 24 | 2 | 0 | 124* | 115*
C[C@@H]1CN([C@H](C)CO)C(=O)c2cc(NS(=O)(=O)c3cccs3)ccc2O[C@@H]1CN(C)Cc1ccc(Oc2ccccc2)cc1 | / | / | / | 0 | / | / | /
COCCNC(=O)/C(C#N)=C/c1c(N2CCCCCC2)nc2ccccn2c1=O | 87* | -9 | 25 | -1 | 2 | 45* | 47*
FC(F)(F)c1nc2ccccc2n2c(-c3ccc(Cl)cc3)nnc12 | 61* | 3 | 2 | / | -2 | 6 | 0
COCc1cc(C)nc(NC2CC(C)(C)NC(C)(C)C2)c1C#N | 62* | -8 | 7 | 3 | -4 | 83* | 78*
Cc1cc(/C=C(\C#N)C(=O)OCC#N)c(C)n1CC(C)C | 1 | -6 | 8 | 4 | 0 | / | /
COc1ccc2oc(C(=O)NC3CCCCC3)c(C)c2c1 | 28* | -2 | 7 | -1 | -1 | 41* | 27*
CCOC(=O)N(C)C[C@H]1OCc2ccccc2-c2ccccc2C(=O)N([C@H](C)CO)C[C@@H]1C | / | / | / | 5 | / | / | /
C=CCNC(=S)N/N=C/c1ccccc1OCCOc1ccccc1 | -2 | 7 | 11 | -1 | 2 | / | /
O=C(C[C@H]1C[C@H]2c3cc(NC(=O)Nc4ccc(F)cc4)ccc3O[C@H]2[C@@H](CO)O1)NC1CCCCC1 | / | / | / | -2 | / | / | /
O=C(/C=C/c1cccs1)NC(=S)NNC(=O)c1ccccc1O | 28* | 23 | 25 | / | -1 | -1 | 3
CCOC(=O)N1CCN(C(=O)c2cc(C)c3c(C)nn(-c4ccccc4)c3n2)CC1 | 66* | -5 | 2 | 6 | -1 | 0 | -2
Cc1ccn2c(c1)nc(=O)c1cc(S(=O)(=O)N3CCCCC3)ccc12 | 54* | -1 | 15 | -2 | 1 | 45* | 39*
O=C1N[C@@H](Cc2ccccc2)C(=O)N2[C@@H]1C[C@@H](C(=O)NCc1ccc(F)cc1)[C@H]2c1ccc(O)cc1 | / | / | / | 0 | / | / | /
COc1cc(NC(=O)COc2cc(C)cc3oc(=O)c(C)c(C)c23)cc(OC)c1OC | 1 | -4 | 5 | -1 | -1 | / | /
C[C@@H]1CN([C@@H](C)CO)C(=O)c2cc(/C=C/c3ccccc3)cnc2O[C@H]1CN(C)C(=O)CN(C)C | / | / | / | -3 | / | / | /
O=Cc1ccc(-c2nc3ccccc3s2)o1 | 33* | -12 | 18 | -1 | 0 | 31* | 30*
O=C(O)CNc1ccccc1C(=O)O | 58* | -13 | 7 | 1 | -1 | -5 | -4
COCC(=O)Nc1ccc2c(c1)C(=O)N(C)C[C@H](OC)[C@H](C)CN(C(=O)c1ccccn1)[C@@H](C)CO2 | / | / | / | -3 | / | / | /
Cn1cnc(S(=O)(=O)N[C@@H]2CC[C@H](CC(=O)NCC3CC3)O[C@@H]2CO)c1 | / | / | / | -3 | / | / | /
N#C[C@@H]1[C@@H](c2ccc(-c3cncnc3)cc2)[C@H](CO)N1C(=O)C1CCC1 | / | / | / | 1 | / | / | /
CCOC(=O)NN1C(=O)c2ccccc2NC1c1ccc(OC)cc1 (stereo unspecified) | 40* | 4 | 9 | 2 | -1 | 140* | 119*
CN(C)c1nnc(-c2ccc(Cl)cc2)o1 | 66* | 8 | -5 | / | -5 | + | +
SMILES | FBA Mtb inh | Rv3671c inh | GDH-TPI counter-1 | BioA inh | FadD28 binding | Mtb FBA confirm | GDH-TPI counter-2 | others
CCCN(CCC)Cc1cc(=O)oc2cc(OC)ccc12 | 51* | / | / | 6 | -2 | 4 | -1
O=C(O)Cn1nc2c3c(cccc3c1=O)-c1ccccc1-2 | 9 | -8 | 10 | 0 | -1 | / | /
CN(C)c1nc(OCc2ccccc2)c2ncc(=O)[nH]c2n1 | 31* | -6 | 17 | / | 0 | 10 | -4 | GDH-TPI DR=4.9*
COc1ccc(NC(=O)N(C)C[C@@H]2Oc3ccc(NC(=O)C4CC4)cc3C(=O)N([C@@H](C)CO)C[C@H]2C)cc1 | / | / | / | -2 | / | / | /
Nc1c2ccccc2nc2ccccc12 | 63* | -7 | 6 | -3 | 0 | 73* | 48*
N#Cc1c(N)c(C#N)c(-c2ccc(O)cc2)c2c1CCCC2 | 17 | -10 | 5 | 0 | -9 | / | /
Cc1c(Cc2ccccc2)c(=O)oc2cc(OCC(=O)NC(Cc3ccc(Cl)cc3)C(=O)O)ccc12 (stereo unspecified) | 92* | -11 | 13 | 12 | -7 | 170* | 151*
CCC(C)(C)n1nnnc1C(c1cc2ccc(OC)cc2[nH]c1=O)N1CCCCC1 (stereo unspecified) | 2 | -16 | 20 | -1 | -1 | / | /
CO[C@H]1CN(C)C(=O)c2cc(NC(=O)Nc3ccccc3)ccc2OC[C@@H](C)N(C(=O)CN(C)C)C[C@H]1C | / | / | / | 2 | / | / | /
CN(C)S(=O)(=O)c1cccc(NC(=S)N/N=C/C2CC=CCC2)c1 (stereo unspecified) | 0 | -4 | -8 | / | -4 | / | /
CCOC(=O)c1sc(-c2ccc(OC)cc2)cc1NC(C)=O | 79* | / | 19 | / | 0 | 153* | 134*
CCC(=O)N1[C@@H](CO)[C@@H](c2ccc(-c3ccccc3)cc2)[C@@H]1CN(C)C(C)=O | / | / | / | -2 | / | / | /
CCCN1C(=O)c2ccccc2NC1c1ccc(OC)c(CSc2ccccn2)c1 (stereo unspecified) | 56* | -10 | 5 | 1 | -3 | 140* | 105*
COc1ccc2c(c1)c1ncn(CCN3CCCCC3)c(=O)c1n2C | 100* | 1 | 10 | 1 | -3 | 107* | 88*
c1ccc2c(c1)COc1c3ncccc3nn1-2 | 33* | / | 23 | -1 | 1 | 37* | 32*
C[C@@H]1CN([C@@H](C)CO)C(=O)c2cc(-c3ccc(F)cc3)cnc2O[C@H]1CN(C)C(=O)Nc1ccc(F)cc1 | / | / | / | 2 | / | / | /
C[C@H](CO)N1C[C@H](C)[C@@H](CN(C)Cc2ccc(C(=O)O)cc2)Oc2ccc(NS(=O)(=O)c3ccc(F)cc3)cc2C1=O | / | / | / | -4 | / | / | /
COc1ccc(-c2nc3ccccc3n2Cc2ccccc2)cc1 | 10 | -4 | 3 | 0 | -3 | / | /
C[C@@H]1CN([C@@H](C)CO)C(=O)Cc2cc(NC(=O)Nc3ccccc3)ccc2O[C@@H]1CN(C)C | / | / | / | 0 | / | / | /
